Test results: the supplement of paper PMC11732987, “Enantioselective OTUD7B fragment discovery through chemoproteomics screening and high-throughput optimisation” (Communications Chemistry, 2025)

Tests used:
Test in all cases: log2 ratio of Biotin-Ahx-Ub-VS probe labelling (fragment/DMSO); higher = less target engagement (more negative = stronger competition), active = hit call of the paper (q ≤ 0.05, log2 ratio ≤ -1)
Settings in all cases: compound concentration: 200 uM; treatment time: 3 h
ALG13 = biological target: T1, ALG13 (UniProt Q9NP73)
T1 sequence (whole entry): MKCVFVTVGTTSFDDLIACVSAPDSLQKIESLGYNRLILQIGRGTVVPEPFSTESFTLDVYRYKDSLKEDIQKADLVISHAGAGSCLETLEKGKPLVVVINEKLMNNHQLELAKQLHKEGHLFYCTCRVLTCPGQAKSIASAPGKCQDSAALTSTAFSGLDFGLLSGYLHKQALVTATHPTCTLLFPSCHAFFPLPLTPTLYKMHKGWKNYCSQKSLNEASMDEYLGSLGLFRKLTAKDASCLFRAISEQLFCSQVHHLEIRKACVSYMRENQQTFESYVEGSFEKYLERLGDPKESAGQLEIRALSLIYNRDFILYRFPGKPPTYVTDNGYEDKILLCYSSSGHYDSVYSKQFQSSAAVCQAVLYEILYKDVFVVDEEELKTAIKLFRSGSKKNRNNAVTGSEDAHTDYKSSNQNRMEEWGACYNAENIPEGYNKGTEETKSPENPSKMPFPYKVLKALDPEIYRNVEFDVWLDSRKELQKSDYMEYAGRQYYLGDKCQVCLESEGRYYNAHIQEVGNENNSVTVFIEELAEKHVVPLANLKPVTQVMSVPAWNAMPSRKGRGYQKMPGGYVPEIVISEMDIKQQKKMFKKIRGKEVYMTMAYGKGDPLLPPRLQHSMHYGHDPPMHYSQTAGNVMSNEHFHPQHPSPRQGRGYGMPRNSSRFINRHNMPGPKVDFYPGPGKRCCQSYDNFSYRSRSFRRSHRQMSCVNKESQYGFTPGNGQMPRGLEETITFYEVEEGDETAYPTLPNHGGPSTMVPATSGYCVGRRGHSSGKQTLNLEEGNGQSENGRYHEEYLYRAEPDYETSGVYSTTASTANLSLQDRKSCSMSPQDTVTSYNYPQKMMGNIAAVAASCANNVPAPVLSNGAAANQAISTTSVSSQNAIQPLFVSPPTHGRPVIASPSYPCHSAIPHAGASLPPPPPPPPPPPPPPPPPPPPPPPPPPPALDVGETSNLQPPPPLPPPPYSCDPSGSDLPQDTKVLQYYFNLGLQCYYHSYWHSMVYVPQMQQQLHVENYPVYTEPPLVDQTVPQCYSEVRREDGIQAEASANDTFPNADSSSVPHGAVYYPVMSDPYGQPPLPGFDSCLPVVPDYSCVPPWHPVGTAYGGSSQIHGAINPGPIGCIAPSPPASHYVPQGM
Procedure, shortened: (§1)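 HEK293T lysate (495 µg per sample, in Tris/CHAPS/IGEPAL buffer with protease inhibitors) was exposed in triplicate for 3 h to fragment at 200 µM or to vehicle, then to Biotin-Ahx-Ub-VS at 0.5 µM final for 1 h. Labelled DUBs were enriched on NeutrAvidin, digested with LysC and trypsin, and analysed by diaPASEF LC-MS/MS. Spectronaut label-free quantities were normalised to the global median, and values are average log2 ratios of fragment over vehicle from an unpaired t-test. Only proteins with ≥2 unique peptides were used.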

ATXN3 = ATXN3 (UniProt P54252)
Procedure, shortened: as §1

BAP1 = biological target: T2, BAP1 (UniProt Q92560)
T2 sequence (whole entry): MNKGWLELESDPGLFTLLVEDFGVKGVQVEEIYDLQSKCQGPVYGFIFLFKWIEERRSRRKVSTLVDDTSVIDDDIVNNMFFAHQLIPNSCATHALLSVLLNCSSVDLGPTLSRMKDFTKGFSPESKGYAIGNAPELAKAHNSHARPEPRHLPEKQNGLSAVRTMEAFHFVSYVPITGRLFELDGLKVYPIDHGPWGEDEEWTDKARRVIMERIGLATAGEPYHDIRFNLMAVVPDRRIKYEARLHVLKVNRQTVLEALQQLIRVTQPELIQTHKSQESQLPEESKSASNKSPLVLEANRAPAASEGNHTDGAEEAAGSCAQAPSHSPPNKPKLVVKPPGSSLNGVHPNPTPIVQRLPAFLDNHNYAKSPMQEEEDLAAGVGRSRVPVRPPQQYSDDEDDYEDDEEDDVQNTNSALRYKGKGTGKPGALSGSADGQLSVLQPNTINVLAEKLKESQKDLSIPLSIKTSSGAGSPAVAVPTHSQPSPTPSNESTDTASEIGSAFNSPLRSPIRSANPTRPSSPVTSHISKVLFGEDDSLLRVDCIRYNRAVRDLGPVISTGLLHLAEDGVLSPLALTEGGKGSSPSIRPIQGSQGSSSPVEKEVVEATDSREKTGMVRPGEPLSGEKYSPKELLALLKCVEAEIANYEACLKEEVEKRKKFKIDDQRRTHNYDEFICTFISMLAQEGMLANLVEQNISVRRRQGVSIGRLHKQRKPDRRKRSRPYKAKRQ
Procedure, shortened: as §1

EIF3F = EIF3F (UniProt O00303)
Procedure, shortened: as §1

EIF3H = EIF3H (UniProt O15372)
Procedure, shortened: as §1

FAM105A = biological target: T3, FAM105A (UniProt Q9NUU6)
T3 sequence (whole entry): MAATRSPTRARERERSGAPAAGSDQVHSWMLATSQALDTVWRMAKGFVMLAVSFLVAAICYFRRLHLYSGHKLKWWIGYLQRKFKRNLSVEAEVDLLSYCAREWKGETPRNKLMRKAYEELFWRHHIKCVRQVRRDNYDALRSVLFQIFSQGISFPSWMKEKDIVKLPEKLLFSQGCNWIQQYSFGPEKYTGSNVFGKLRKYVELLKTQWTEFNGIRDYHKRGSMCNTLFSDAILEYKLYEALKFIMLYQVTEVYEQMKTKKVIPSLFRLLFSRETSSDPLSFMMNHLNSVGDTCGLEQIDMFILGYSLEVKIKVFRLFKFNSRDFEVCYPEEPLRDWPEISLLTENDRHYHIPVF
Procedure, shortened: as §1

OTUB1 = OTUB1 (UniProt Q96FW1)
Procedure, shortened: as §1

OTUD4 = biological target: T4, OTUD4 (UniProt Q01804)
T4 sequence (whole entry): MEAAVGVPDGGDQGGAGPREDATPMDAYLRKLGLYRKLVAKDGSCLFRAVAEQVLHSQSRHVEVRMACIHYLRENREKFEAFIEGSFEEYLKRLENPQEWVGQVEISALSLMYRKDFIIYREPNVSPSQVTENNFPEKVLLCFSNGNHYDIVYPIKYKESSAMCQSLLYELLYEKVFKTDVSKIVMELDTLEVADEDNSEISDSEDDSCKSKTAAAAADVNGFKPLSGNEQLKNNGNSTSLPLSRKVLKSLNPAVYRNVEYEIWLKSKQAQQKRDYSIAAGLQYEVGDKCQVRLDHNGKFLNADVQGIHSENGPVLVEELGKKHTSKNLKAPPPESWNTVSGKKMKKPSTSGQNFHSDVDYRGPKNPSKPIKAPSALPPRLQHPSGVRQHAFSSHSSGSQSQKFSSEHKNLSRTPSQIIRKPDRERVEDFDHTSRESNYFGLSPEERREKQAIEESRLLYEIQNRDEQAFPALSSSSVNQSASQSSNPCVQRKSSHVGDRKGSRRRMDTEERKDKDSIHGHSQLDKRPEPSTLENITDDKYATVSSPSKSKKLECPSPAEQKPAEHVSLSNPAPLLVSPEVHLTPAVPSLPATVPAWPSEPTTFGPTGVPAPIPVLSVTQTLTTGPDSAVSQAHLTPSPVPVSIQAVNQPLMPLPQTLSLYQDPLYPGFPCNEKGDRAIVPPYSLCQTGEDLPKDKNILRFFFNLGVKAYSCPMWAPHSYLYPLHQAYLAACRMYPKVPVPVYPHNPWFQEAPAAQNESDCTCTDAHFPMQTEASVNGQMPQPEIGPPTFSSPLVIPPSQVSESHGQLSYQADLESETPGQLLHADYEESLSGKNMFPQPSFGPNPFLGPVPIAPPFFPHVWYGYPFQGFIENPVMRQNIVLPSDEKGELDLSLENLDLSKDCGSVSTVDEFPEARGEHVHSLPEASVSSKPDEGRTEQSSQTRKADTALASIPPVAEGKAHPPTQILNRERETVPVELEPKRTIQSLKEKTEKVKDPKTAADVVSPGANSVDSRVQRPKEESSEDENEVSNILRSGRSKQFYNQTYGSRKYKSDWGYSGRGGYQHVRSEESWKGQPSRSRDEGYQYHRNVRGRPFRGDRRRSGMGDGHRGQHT
Procedure, shortened: as §1

OTUD5 = biological target: T5, OTUD5 (UniProt Q96G74)
T5 sequence (whole entry): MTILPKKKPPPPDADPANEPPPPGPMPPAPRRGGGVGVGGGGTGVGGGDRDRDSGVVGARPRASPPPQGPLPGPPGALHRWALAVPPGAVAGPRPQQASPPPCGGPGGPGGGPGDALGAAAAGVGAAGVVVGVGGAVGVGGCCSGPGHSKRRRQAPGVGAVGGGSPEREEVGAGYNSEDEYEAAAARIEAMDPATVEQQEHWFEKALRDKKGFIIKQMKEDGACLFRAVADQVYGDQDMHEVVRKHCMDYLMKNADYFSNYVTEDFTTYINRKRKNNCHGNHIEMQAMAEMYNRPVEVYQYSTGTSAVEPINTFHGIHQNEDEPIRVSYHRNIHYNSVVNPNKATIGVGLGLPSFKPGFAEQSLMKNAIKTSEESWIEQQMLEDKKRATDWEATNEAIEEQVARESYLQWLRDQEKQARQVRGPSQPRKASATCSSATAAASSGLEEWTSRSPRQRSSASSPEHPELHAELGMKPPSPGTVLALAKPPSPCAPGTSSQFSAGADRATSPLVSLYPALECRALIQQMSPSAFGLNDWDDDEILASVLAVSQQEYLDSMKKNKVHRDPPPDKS
Procedure, shortened: as §1

Measured: log2 ratio of Biotin-Ahx-Ub-VS probe labelling

Chain of OTUB1 (Q96FW1 whole entry): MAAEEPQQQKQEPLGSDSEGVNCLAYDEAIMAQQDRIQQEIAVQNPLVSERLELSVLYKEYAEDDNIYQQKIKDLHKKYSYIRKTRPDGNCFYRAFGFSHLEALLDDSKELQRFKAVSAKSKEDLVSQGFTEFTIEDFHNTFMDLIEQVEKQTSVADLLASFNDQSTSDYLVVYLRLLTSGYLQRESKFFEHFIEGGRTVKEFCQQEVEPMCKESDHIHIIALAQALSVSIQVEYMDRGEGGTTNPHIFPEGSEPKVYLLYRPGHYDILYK
Chain of ATXN3 (P54252 whole entry): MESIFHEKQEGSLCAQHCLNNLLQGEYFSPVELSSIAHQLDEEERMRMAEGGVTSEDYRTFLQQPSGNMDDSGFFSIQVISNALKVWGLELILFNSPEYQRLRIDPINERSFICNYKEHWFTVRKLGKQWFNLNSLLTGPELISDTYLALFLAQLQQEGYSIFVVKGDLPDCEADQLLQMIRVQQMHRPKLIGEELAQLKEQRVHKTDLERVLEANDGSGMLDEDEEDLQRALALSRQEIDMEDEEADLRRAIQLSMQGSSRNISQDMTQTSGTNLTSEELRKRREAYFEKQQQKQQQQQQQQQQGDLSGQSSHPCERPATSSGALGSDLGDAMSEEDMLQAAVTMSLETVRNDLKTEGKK
Chain of EIF3F (O00303 whole entry): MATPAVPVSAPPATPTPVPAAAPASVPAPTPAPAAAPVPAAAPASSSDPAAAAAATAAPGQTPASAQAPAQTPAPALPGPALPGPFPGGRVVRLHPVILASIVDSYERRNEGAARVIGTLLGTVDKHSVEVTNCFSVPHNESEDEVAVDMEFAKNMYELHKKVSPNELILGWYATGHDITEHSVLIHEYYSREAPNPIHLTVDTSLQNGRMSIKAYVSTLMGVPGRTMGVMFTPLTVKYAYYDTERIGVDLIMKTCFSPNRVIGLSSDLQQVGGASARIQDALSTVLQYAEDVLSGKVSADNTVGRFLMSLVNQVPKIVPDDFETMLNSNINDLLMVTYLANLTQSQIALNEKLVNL
Chain of EIF3H (O15372 whole entry): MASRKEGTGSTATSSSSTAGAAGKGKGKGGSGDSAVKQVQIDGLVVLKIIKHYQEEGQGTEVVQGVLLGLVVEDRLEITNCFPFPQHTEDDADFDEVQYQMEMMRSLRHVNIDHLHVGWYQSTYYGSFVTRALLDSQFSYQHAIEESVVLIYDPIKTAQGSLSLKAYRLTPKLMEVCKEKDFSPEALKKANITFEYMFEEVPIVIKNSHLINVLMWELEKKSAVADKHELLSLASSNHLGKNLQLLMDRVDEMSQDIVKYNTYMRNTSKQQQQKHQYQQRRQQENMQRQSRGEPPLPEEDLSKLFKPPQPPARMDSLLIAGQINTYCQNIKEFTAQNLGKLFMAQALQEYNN

Cc1cccn2cc(CCNC(=O)CCl)nc12.Cl
inactive: ALG13 0.103 | ATXN3 -0.114 | BAP1 -0.597 | EIF3F -0.323 | EIF3H 0.00132 | FAM105A 0.112 | OTUB1 -0.0371 | OTUD4 0.123 | OTUD5 0.0126
